PubChem BioAssay (NCATS)

Assay: qHTS profiling of the MIPE4 collection as inhibitors of Plasmodium falciparum (DD2) proliferation (Rep 2) (AID 743346)
Conditions: P. falciparum Dd2 in erythrocytes, SYBR Green DNA, 72 h; at 28.5 µM unless noted
Description: Plasmodium falciparum is a virulent malarial parasite that kills 1-2 million people worldwide each year. Transmitted by mosquitoes, the sporozoite form of the parasite enters the blood stream to infect hepatocytes, where they become merozoites that infect red blood cells (erythrocytes). Within erythrocytes, merozoites begin a […] cycle of growth and division, after which the parasite is released to infect new red blood cells. Gametocytes, which form within erythrocytes as well, circulate in the bloodstream and are ingested by the mosquito, thereby completing the life cycle. To profile malarial isolates for differential chemical responses and to identify inhibitors of malarial growth, an assay that measures P. falciparum growth and replication within erythrocytes was employed. This assay uses a DNA binding fluorescent dye (SYBR Green) to detect parasite DNA following cell lysis. Because mature erythrocytes lack DNA, only Plasmodium-derived DNA is detected.
The SYBR Green viability assay was adapted from a method described previously (Plouffe et al., 2008). For screening 3 ul culture medium was dispensed into 1536 well black clear bottom plates (Aurora Biotechnologies) using a Multidrop Combi (Thermo Fisher Scientific Inc.), 23 nL compounds in DMSO were added by a pin tool (Kalypsys), and 5 ul of erythrocytes infected with P. falciparum (0.3% parasitemia, 2.5% hematocrit final concentration) were added. The plates were incubated at 37 C in a humidified incubator in 5% CO2 for 72 h, and 2 ul lysis buffer (20 mM Tris HCl, 10 mM EDTA, 0.16% saponin, 1.6% triton X, 10X SYBR Green I supplied as 10,000X […] by Invitrogen) was added to each well. The plates were mixed for 25 sec with gentle shaking and incubated overnight at room temperature in the dark. The following morning, fluorescence intensity at 485(14) nm excitation and 535(25) nm emission wavelengths was measured on an EnVision (Perkin Elmer) plate reader. Plate reads were normalized relative to the control inhibitor (0.29 uM artemisinin) and vehicle (DMSO) wells present on each plate and then corrected by an algorithm using vehicle-only control plates at the beginning and end of the compound plate stack.

| SMILES | parasite growth, % of control (lower = inhibition) |
| --- | --- |
| CC=CCC(C)C(O)C1C(=O)NC(CC)C(=O)N(C)CC(=O)N(C)C(CC(C)C)C(=O)NC(C(C)C)C(=O)N(C)C(CC(C)C)C(=O)NC(C)C(=O)NC(C)C(=O)N(C)C(CC(C)C)C(=O)N(C)C(CC(C)C)C(=O)N(C)C(C(C)C)C(=O)N1C (stereo not given) | 13.2% |
| O=C1NC(=O)C(=Cc2ccc3c(c2)OC(F)(F)O3)S1 | 126% |
| COc1ccc(-c2oc3c(CC=C(C)C)c(OC4O[C@H](CO)[C@@H](O)[C@H](O)[C@@H]4O)cc(O)c3c(=O)c2OC2O[C@@H](C)[C@H](O)[C@@H](O)[C@@H]2O)cc1 (stereo not given in full) | 36.2% |
| CC[C@@H]1C=C(C)C[C@H](C)C[C@H](OC)[C@H]2O[C@@](O)(C(=O)C(=O)N3CCCC[C@@H]3C(=O)O[C@H](C(C)=C[C@@H]3CC[C@H](Cl)[C@H](OC)C3)[C@H](C)[C@@H](O)CC1=O)[C@H](C)C[C@H]2OC | 17.3% |
| CCOC(=O)C1=C(N)Oc2ccc(Br)cc2C1C(C#N)C(=O)OCC (stereo not given) | 93.2% |
| CN(C)C1CCN(C(=O)c2ccc(NC(=O)Nc3nc(N4CCOCC4)nc(N4CCOCC4)n3)cc2)CC1 | 9.5% |
| COc1cc(N2CCC(N3CCN(C)CC3)CC2)ccc1Nc1ncnc(Nc2ccccc2S(=O)(=O)C(C)C)n1 | 8.07% |
| CN(C[C@@H]1COCCO1)S(=O)(=O)Nc1ccc2ccc3ncc(-c4cnn(C)c4)cc3c(=O)c2c1 | 21.5% |
| NC[C@@H]1O[C@@H](O[C@H]2[C@@H](O)[C@H](O[C@@H]3[C@@H](O)[C@@H](N)C[C@H](N)[C@H]3O[C@H]3O[C@H](CN)[C@@H](O)[C@@H](O)[C@H]3N)O[C@H]2CO)[C@H](N)[C@@H](O)[C@@H]1O | 90% |
| CC(C)n1cnc2c(NCCCCCCNC(=O)OC(C)(C)C)nc(NCCO)nc21 | 24.8% |
| Clc1ccc(-c2nc3sccn3c2C=NOCc2ccc(Cl)c(Cl)c2)cc1 | 122% |
| CO[C@H]1C[C@@H]2CC[C@@H](C)[C@@](O)(O2)C(=O)C(=O)N2CCCC[C@@H]2C(=O)O[C@H]([C@H](C)C[C@@H]2CC[C@H](OCCO)[C@H](OC)C2)CC(=O)[C@H](C)C=C(C)[C@@H](O)[C@@H](OC)C(=O)[C@H](C)C[C@H](C)C=CC=CC=C1C | 8.53% |
| O=c1ccn([C@@H]2O[C@H](CO)[C@H](O)[C@H]2O)c(=O)[nH]1 | 99.5% |
| Cc1ccc(C(=O)Nc2cccc(C(F)(F)F)c2)cc1Nc1nc(-c2cccnc2)nc2c1cnn2C | 27.1% |
| O=c1c(-c2ccc(O)cc2)coc2cc(OC3O[C@H](CO)[C@H](O)[C@H](O)[C@H]3O)cc(O)c12 (stereo not given in full) | 65.7% |
| O=C1c2ccccc2-[n+]2ccc3c([nH]c4ccccc43)c21 | 16.6% |
| COc1ccc2c(Oc3ccc(NC(=O)c4c(C)n(CC(C)(C)O)n(-c5ccccc5)c4=O)nc3)ccnc2c1 | 37% |
| CON=C(C(=O)N[C@@H]1C(=O)N2C(C(=O)OCOC(=O)C(C)(C)C)=C(C=Cc3scnc3C)CS[C@H]12)c1csc(N)n1 | 73% |
| Cc1ccc(/C=N/NC(=O)c2ccccc2Oc2ccccc2)o1 | 120% |
| COc1ccc(-c2cc(=O)c3c(O)cc(O)cc3o2)cc1O | 43.3% |

| SMILES | parasite growth, % of control (lower = inhibition) |
| --- | --- |
| CC(=O)Nc1ccc([C@H](C)C(=O)Nc2ncc(C(C)C)s2)cc1 | 7.23% |
| CC(C)[C@H](CO)Nc1nc(Nc2ccc(C(=O)O)c(Cl)c2)c2ncn(C(C)C)c2n1 | 29.5% |
| Nc1ncnc2c1ncn2[C@@H]1O[C@@H](CO)[C@H](O)[C@H]1O | 114% |
| COc1cc2ncnc(-n3nc(-c4ccccn4)nc3N)c2cc1OC | 11.1% |
| C=CCc1ccc(O)c(-c2ccc(O)c(CC=C)c2)c1 | 27.4% |
| COc1ccc(-c2coc3cc(O)ccc3c2=O)cc1 | 96.3% |
| C[C@@H](O)[C@H]1C(=O)N2C(C(=O)O)=C(S[C@@H]3CN[C@H](C(=O)N(C)C)C3)[C@H](C)[C@H]12 | 118% [at 9.64 µM] |
| COc1cc(Nc2ncc(F)c(Nc3ccc4c(n3)NC(=O)C(C)(C)O4)n2)cc(OC)c1OC | 6.47% |
| CC#CCn1c(N2CCC[C@@H](N)C2)nc2c1c(=O)n(Cc1nc(C)c3ccccc3n1)c(=O)n2C | 22.9% |
| O=C(Nc1ccccc1Br)N[C@@H]1CCN(c2ccc(C(F)(F)F)cn2)C1 | 82.5% |
| NC(=O)c1cccc2[nH]c(-c3ccc([C@H]4CCCN4)cc3F)nc12 | 8.83% |
| COc1cccc2c1CCCC2CCCN1CCN(C2CCCCC2)CC1 (stereo not given) | 16.3% |
| CCN(CC)CCOc1ccc(C(=C(Cl)c2ccccc2)c2ccccc2)cc1 | 6.97% |
| COc1ccc(C2CC(c3ccccc3)=NN2c2ccc(S(N)(=O)=O)cc2)cc1 (stereo not given) | 46.5% |
| CO[C@@H](C(=O)N1Cc2[nH]nc(NC(=O)c3ccc(N4CCN(C)CC4)cc3)c2C1)c1ccccc1 | 10.5% |
| NC(=O)[C@@H](CCC(F)(F)F)N(Cc1ccc(-c2ncon2)cc1F)S(=O)(=O)c1ccc(Cl)cc1 | 54.6% |
| CO[C@H]1C[C@@H]2CC[C@@H](C)[C@@](O)(O2)C(=O)C(=O)N2CCCC[C@@H]2C(=O)O[C@H]([C@@H](C)C[C@@H]2CC[C@H](O)[C@H](OC)C2)CC(=O)[C@H](C)C=C(C)[C@@H](O)[C@@H](OC)C(=O)[C@H](C)C[C@H](C)C=CC=CC=C1C | 7.75% |
| Cc1cc(OCCCc2c(C(=O)O)n(Cc3cccnc3)c3c(-c4c(COc5ccc(N6CCN([S+](C)(=O)[O-])CC6)cc5)nn(C)c4C)cccc23)cc(C)c1Cl | 16% |
| CNC1CCC(N(Cc2cccc(-c3ccncc3)c2)C(=O)c2sc3c(F)ccc(F)c3c2Cl)CC1 (stereo not given) | 23.7% |
| N#CC1(c2ccc(NC(=O)c3cccnc3NCc3ccncc3)cc2)CCCC1 | 65.6% |
